Assay outcomes: PubChem, National Center for Advancing Translational Sciences (NCATS)
In the library only some 7.9% were active in any assay of this set; here they are far more common.
MCF10A rerep: induces DNA re-replication in MCF 10a normal breast cells. MCF 10A DNA re-replication, Hoechst nuclear intensity, 48 h. Potency, µM (doses to about 46.1 µM), for the others: top-dose activity, positive = re-replication, usual class: activators. 350,000 tested, 2.9% active. AID 624296; note: % of control where 0% means no effect; nearly all actives have a fitted effect of over 50% in size
HT1080 IDH1KD tx: kills HT-1080 cells with IDH1 knockdown. AID 686971. 360,000 tested, 2% active. HT-1080 IDH1 knockdown viability, ATP luminescence, 48 h. Potency, µM (doses to about 46.1 µM), for the others: top-dose activity, negative = toxicity, actives largely listed as cytotoxic;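 note: 0% = DMSO wells and -100% = cell-free medium wells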
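IDH1KD HT-1080 cells, 750/well, RPMI + 5% FBS; compound pinned after 2 h settling; 48 h, 37 °C; CellTiter-Glo luminescence; % activity normalised to DMSO and no-cell wells; curves fitted, classed by r2 and efficacy.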
SW480 rerep: inducers of DNA re-replication in SW480 colon cancer cells; SW480 DNA re-replication, Hoechst DNA content imaging, 48 h; 340,000 tested, 1.8% active; AID 624297; Potency, µM (top dose mostly 46.1 µM), for inactives: at the top dose re-replication activation, usual class: activators; note: % of control where 0% means no effect; nearly all actives have a fitted effect of over 55% in size
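Per well, 250 cells were exposed to pinned compound for 48 hr. Nuclear DNA was visualised with Hoechst (40 min, 37 C) and total object intensity recorded by fluorescence scanning.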
KB-V1 cytotox: kills drug-selected multidrug resistant KB-V1 cells; KB-V1 MDR cells viability, CellTiter-Glo, 72 h; Potency, µM (series often up to 46.1 µM), most hits filed as cytotoxic; 400,000 tested, 3.4% active; note: % is set by controls: 0 for no effect and ±100 for the full control effect; nearly all actives have a fitted effect of over 60% in size
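KB-V1 cells (P-gp-expressing MDR subline of KB-3-1) in phenol-red-free DMEM with 10% FBS were exposed to library compounds over a concentration series for 72 h at 37 degrees C. Viability read by CellTiter-Glo luminescence; concentration-effect curves fitted after normalization.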
KB-3-1 tox: KB-3-1 parental cell cytotoxicity. Potency, µM (top dose mostly 46.1 µM), usual class: cytotoxic. AID 1347075. KB-3-1 viability, CellTiter-Glo ATP luminescence, 72 h. 400,000 tested, 1.4% active; note: % is set by controls: 0 for no effect and ±100 for the full control effect; nearly all actives have a fitted effect of over 60% in size
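Cells are dispensed, compounds pinned in, plates held at 37 °C for 72 h, then CellTiter-Glo is added and luminescence read after 10 minutes. Cell line: parental KB-3-1 in phenol-red-free DMEM, 10% FBS.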
HT1080NT lethal: kills 2HG-producing HT-1080-NT fibrosarcoma cells | HT-1080-NT fibrosarcoma viability, CellTiter-Glo ATP luminescence, 48 h | AID 686970 | 360,000 tested, 1.6% active | Potency, µM (series often up to 46.1 µM), inactives show at the top dose activity, negative = less viability, usual class: cytotoxic;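 note: NT is the 2HG producing partner of a matched IDH1 knockdown line; 0% = DMSO-treated cells and -100% = media-only wells without cells; nearly all actives have a fitted effect of over 55% in size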
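750 cells/well, RPMI + 5% FBS; 2 h settle, compound pin-transfer, 48 h at 37 degrees C. CellTiter-Glo 10 min RT, luminescence. Normalized to DMSO and media-only wells.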
An asterisk follows results filed as active; i = inactive; u = inconclusive; x = no result shown; [ ] = remark or other dose. Calls come from the whole dose curve; as a rule, active = well fitted curve in the direction sought with a large enough effect; inconclusive = small, poorly fitted or top-dose-only effect, or another doubt; inactive = no such curve, though single readings can be large; an effect the other way counts as inactive or inconclusive. Potency is the fitted concentration of half-maximal effect.

SMILES	MCF10A rerep	HT1080 IDH1KD tx	SW480 rerep	KB-V1 cytotox	KB-3-1 tox	HT1080NT lethal
CC(C)CC(N)c1cn([C@@H](CCC(=O)O)C(=O)N2CCNCC2)nn1 (stereo not given in full)	-1.9%	8.0%	-5.7%	i	i	1.9%
c1ccc(-c2nn3c(Cn4nnc5ccccc54)nnc3s2)nc1	14.9%	21.0%	-14.5%	18.4µM*	i	-5.0%
CCOC(=O)c1cc(S(=O)(=O)N(C)Cc2ccccc2)cn1C	-0.4%	0.8%	-11.9%	i	i	9.9%
O=[N+]([O-])c1cc(S(=O)(=O)NCCN2CCOCC2)ccc1Sc1nnnn1-c1ccccc1	u	u	14.6µM*	i	13µM*	u
CCN(CC(=O)Nc1c(F)cccc1F)C(=O)c1ccc(S(=O)(=O)N2CCCCCC2)cc1	2.2%	4.3%	-5.1%	u	i	4.5%
CCc1nc(N)c(C#N)c(-c2ccc(F)cc2)c1C	-1.8%	5.5%	-5.4%[9.22 µM]	i	i	4.6%
Cc1ccc(S(=O)(=O)NC(C)(C)CN2CCc3ccccc3C2)cc1	19.8%	0.3%	6.51µM*	u	i	-24.1%
NC(=S)N/N=C/c1c(O)c(Br)cc2oc3c(c12)CCCC3	u	-23.1%	18.4µM*	u	20.6µM*	-22.1%
CCCCCCC(=O)N(O)C1CC(=O)N(c2ccc(F)cc2)C1=O (stereo not given)	u	u	25.5%	i	i	16.4µM*
Cc1ccc(C(=O)c2cc([N+](=O)[O-])ccc2N2CCN(C)CC2)cc1	16.4µM*	7.31µM*	10.3µM*	3.66µM*	5.17µM*	10.3µM*
CCCOC(=O)c1[nH]c2c(c1C)C(=O)CC(c1ccc(OC)c(OC)c1)C2 (stereo not given)	0.4%	-1.1%	-0.2%	u	i	-4.7%
CCOC(=O)C1=NN(c2ccccc2)C2=NC(C)=C(C(=O)OC)C(c3ccc(C)cc3)N12 (stereo not given)	1.9%	-3.4%	0.0%	14.6µM*	i	-3.8%
O=C(Nc1ccc(C(O)(C(F)(F)F)C(F)(F)F)cc1)c1ccc(Cl)c([N+](=O)[O-])c1	u	23.1µM*	21.6%	u	u	u
O=C(Nc1ncccn1)C1c2ccccc2Oc2ccccc21	2.0%	2.8%	6.1%	u	i	5.3%
CC(=O)c1cccc(Nc2cc(C)nc3c(C)cc(C)cc23)c1	u	u	10.0%	16.4µM*	i	-17.8%
CSc1nc(-c2ccc(N(C)C)cc2)c(C#N)c(=O)n1C	11.6µM*	-0.9%	7.31µM*	i	i	3.3%
CN(C)CCCn1c(N)c(C#N)c2nc3ccccc3nc21	18.4µM*	-5.6%	18.4µM*	i	i	-13.1%
COC(=O)CNC(c1ccccc1)c1cc(Cl)ccc1NC(=O)c1cccc(Cl)c1 (stereo not given)	u	-28.6%	u	5.17µM*	i	-2.9%
Nc1c(N=Nc2cccc(Cl)c2)c(=O)[nH]n1-c1ccccc1	19.8%	-9.0%	-8.2%	i	i	-4.0%
Cc1ccc(-c2nnn(CC(=O)Nc3ccc(S(=O)(=O)N4CCC(C)CC4)cc3)n2)cc1	2.4%	11.6µM*	7.5%	u	i	23.1µM*
Cc1ccc(NC(=O)c2cc(S(=O)(=O)Nc3ccc(C)cc3)cs2)cc1	6.2%	-17.3%	u	4.11µM*	u	-6.4%
CCCn1nc(NC(=O)COC)c2cc3cccc(C)c3nc21	9.6%	-0.2%	3.0%	i	i	2.1%
COCCCNC(=O)CCCN1C(=O)CCn2nc(-c3cccn3C)cc21	x	x	x	i	i	x
Cc1cccc(-c2c3c(=O)n(C)c(=O)n(C)c3cn2C2CCCCC2)c1	u	-1.1%	4.0%	16.4µM*	i	-12.4%
COc1ccc(C)cc1S(=O)(=O)N1CCN(C/C=C/c2ccccc2)CC1	0.3%	-4.9%	-2.6%	18.4µM*	i	-3.6%
SMILES	MCF10A rerep	HT1080 IDH1KD tx	SW480 rerep	KB-V1 cytotox	KB-3-1 tox	HT1080NT lethal
CCOC(=O)C1=C(c2cccc(Oc3ccccc3)c2)NC(=S)NC1C (stereo not given)	u	-8.1%[9.24 µM]	-2.0%	16.4µM*	u	u
O=C(NCc1cccnc1)C(=O)Nc1nc(C23CC4CC(CC(C4)C2)C3)cs1	u	-10.8%	u	i	i	23.2%
Cc1cc(C(=O)NCC(=O)OCC(=O)N(C2CCCCC2)C2CCCCC2)ccc1[N+](=O)[O-]	20.4%	4.6%	x	i	i	4.1%
COc1ccc(/C=C2\N=C(SC)N(C)C2=O)cc1	u	8.8%	-2.1%	u	i	6.9%
COC(=O)c1ccc2nc(-c3ccc(Cl)cc3)c(Cc3ccccc3OC)n2c1	x	-6.3%	x	i	i	-3.1%
Cc1nn(CC(=O)N(C)C)c(C)c1S(=O)(=O)N1CCOCC1	6.4%	14.3%	-39.4%	i	i	1.7%[9.24 µM]
O=C(c1ccccc1)c1ccc(OCC(O)CNCc2ccc(F)cc2)cc1 (stereo not given)	19.3%	20.6µM*	4.7%	23.1µM*	i	u
COc1ccc(OC)c(NC(=O)C2CCCN2C(=O)NC2CCCCC2)c1 (stereo not given)	-35.3%	-9.5%	-8.4%	i	i	-6.7%
Cc1ccc(C(=O)C(C)OC(=O)c2ccc(Cl)nc2)cc1 (stereo not given)	3.6%	-0.6%	-2.0%	i	i	-1.5%
Cn1cc(-c2coc3c(C(=O)NCc4cccnc4)cccc23)cn1	x	-1.1%	x	i	i	0.7%
COC(CNC(=O)c1ccc(CS(=O)(=O)c2c(Cl)cccc2Cl)o1)OC	0.5%	13.3%	6.6%	i	i	21.4%
CCN(CC)CCNC(=O)CCc1c(C)nc2c(c(C)nn2-c2ccc(C)cc2)c1C	u	u	u	i	u	18.4µM*
COC(=O)c1[nH]c2c(c1C)C(=O)CC(c1cccc(OC)c1)C2 (stereo not given)	u	0.92µM*	0.731µM*	u	u	0.731µM*
COC(=O)c1ccc2nc(C)cc(Nc3ccccc3C)c2c1	4.0%	-5.4%	-4.9%	i	i	-16.3%
Cn1nnnc1SCc1nnc(-c2ccccc2Br)o1	-2.9%	3.6%	0.9%	i	i	4.7%
Cc1cnc(C=O)c2cccc([N+](=O)[O-])c12	x	u	x	i	i	-10.4%
Cc1ccc(/C=N/n2c(-c3ccccn3)n[nH]c2=S)o1	-1.3%	0.0%	13.9%	i	i	-0.7%
O=C(O)CSc1nnc(-c2ccco2)o1	1.9%	11.6%	-2.3%	i	i	11.3%
O=C(NC1CCCC1)c1ccccc1-c1ccccc1	-32.0%	11.9%	-0.4%	14.6µM*	i	8.8%
CCc1ccc(-c2cc(C(=O)N/N=C/c3ccccn3)[nH]n2)cc1	u	-21.0%	-5.4%	i	i	-27.7%
